Measured values published in PubChem BioAssay (NCI).
This is part of a sample that, as a whole, favours compounds with a hit. Of some 83,000 tested, about 20% had one in any assay.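 96-well plates, one dose, 48 hours. Percent growth reported; active if below 10.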 A number with no mark means an inactive call. Active and inactive are the calls of the source.

Key:
Assay in all cases: NCI-60 one-dose screen, 48 h (100 = growth as untreated, 0 = no growth, -100 = all killed)
Conditions in all cases: 10 µM unless noted
NCI-H23 lung = system: NCI-H23 lung
NCI-H226 lung = system: NCI-H226 lung
NCI-H322M lung = system: NCI-H322M lung
HOP-62 NSCLC = system: HOP-62 NSCLC
NCI-H460 lung = system: NCI-H460 lung
HOP-92 NSCLC = system: HOP-92 NSCLC
NCI-H522 lung = system: NCI-H522 lung
A549/ATCC NSCLC = system: A549/ATCC NSCLC
786-0 renal = system: 786-0 renal
COLO 205 colon = system: COLO 205 colon
DU-145 prostate = system: DU-145 prostate
K-562 leukemia = system: K-562 leukemia
MALME-3M melanoma = system: MALME-3M melanoma
MDA-MB-231 breast = system: MDA-MB-231 breast
RXF 393 renal = system: RXF 393 renal
SF-268 CNS = system: SF-268 CNS
SF-295 CNS = system: SF-295 CNS
SF-539 CNS = system: SF-539 CNS
UACC-257 melanoma = system: UACC-257 melanoma
M14 melanoma = system: M14 melanoma

Row | SMILES | growth (NCI-H23 lung) | growth (NCI-H226 lung) | growth (NCI-H322M lung) | growth (HOP-62 NSCLC) | growth (NCI-H460 lung) | growth (HOP-92 NSCLC) | growth (NCI-H522 lung) | growth (A549/ATCC NSCLC) | growth (786-0 renal) | growth (COLO 205 colon) | growth (DU-145 prostate) | growth (K-562 leukemia) | growth (MALME-3M melanoma) | growth (MDA-MB-231 breast) | growth (RXF 393 renal) | growth (SF-268 CNS) | growth (SF-295 CNS) | growth (SF-539 CNS) | growth (UACC-257 melanoma) | growth (M14 melanoma)
1 | O=C1C=CC2(NN=C(c3ccccc3)N2c2ccc(Cl)cc2)c2cccc(O)c21 (stereo not given) | 13.6% | 60.5% | 89.5% | 26.5% | 64.3% | 125% | 51.1% | 22.3% | 93.4% | 94.5% | 51.9% | 25.5% | 38.8% | 77.4% | 119% | 57.3% | 27.8% | 26.6% | 5.85% (active) | 28.9%
2 | O=C(CNc1nc2ccccc2s1)Nc1ccc(-c2nc3ccccc3s2)cc1 | 88.9% | 92.4% | 92.3% | 104% | 99.8% | 99.8% | 91.2% | 100% | 102% | 112% | 106% | 95.1% | 98.1% | 99.2% | 112% | 92.1% | 107% | 107% | 102% | 115%
3 | Nc1ncnc2c1c(-c1cccc(OCc3ccccc3)c1)cn2C1CC(CN2CCC2)C1 (stereo not given) | 33.6% | 40.1% | 42.9% | -29.5% (active) | 21.9% | -21% (active) | -23.6% (active) | 4.8% (active) | -70.4% (active) | -66.7% (active) | 44.5% | -45.7% (active) | -79.7% (active) | 3.88% (active) | -16.4% (active) | 17.3% | -47.3% (active) | -84.4% (active) | -79.4% (active) | -78.1% (active)
4 | COc1ccc(-c2cnc(-c3ccc(Cl)cc3)[nH]2)cc1OC | 99.2% | 88.3% | 120% | 94.3% | 100% | 25.8% | 105% | 105% | 100% | 98.7% | 78.7% | 115% | 155% | 78.6% | 91.6% | 78% | 111% | 95.6% | 119% | 115%
5 | NC[C@@](O)(c1ccc(Cl)cc1)c1ccc(-c2cn[nH]c2)cc1 | 27.4% | 43.9% | 10.3% | 15.2% | 23.1% | -1.15% (active) | 17.7% | 18.3% | 6.12% (active) | -22.8% (active) | 30.3% | 17.2% | -24.7% (active) | 31.7% | -6.86% (active) | 35.5% | 28.6% | 3.43% (active) | -23.9% (active) | 7.61% (active)
6 | c1cn2cc(-c3ccc4cn[nH]c4c3)nc(Nc3ccc(N4CCOCC4)cc3)c2n1 | 64.8% | 20.8% | 70% | 9.23% (active) | 41.7% | 39.2% | 24.4% | 45% | 59.2% | 61.3% | 53.3% | 65.9% | 74.8% | 55.1% | 12.4% | 34.9% | 66.4% | 46.9% | 62.6% | 55.1%
7 | C=CC(=O)Nc1cccc(Oc2nc(Nc3ccc(N4CCN(C)CC4)cc3)nc3ccsc23)c1 | 32.2% | -2.55% (active) | 4.69% (active) | -62% (active) | -59.8% (active) | -70.8% (active) | -77.1% (active) | -74.1% (active) | -84% (active) | -83.3% (active) | -48.4% (active) | -25.6% (active) | -84.2% (active) | -58% (active) | -83.9% (active) | 3.11% (active) | 23.9% | -92.9% (active) | -80.8% (active) | -81% (active)
8 | CC(C)(O)CC(=O)NCCn1ccc2ncnc(Nc3ccc(Oc4cccc(C(F)(F)F)c4)c(Cl)c3)c21 | 20% | 26.1% | -2.67% (active) | -12.2% (active) | 11.1% | -23.1% (active) | -20.4% (active) | 1.14% (active) | 22.6% | -67.4% (active) | 27.4% | 4.49% (active) | -8.01% (active) | 11.9% | 3.66% (active) | 29.3% | 31% | 8.28% (active) | -26.8% (active) | -1.37% (active)
9 | Cc1c(NC(=O)OC[C@@H]2COCCN2)cn2ncnc(Nc3ccc4c(cnn4Cc4cccc(F)c4)c3)c12 | -12.9% (active) | -1.69% (active) | -1.86% (active) | -25% (active) | 4.49% (active) | -12.7% (active) | -30.4% (active) | -9.38% (active) | 0.0698% (active) | -45.4% (active) | 10.1% | 11.5% | -27% (active) | 1.06% (active) | -62.4% (active) | -2.37% (active) | 14.6% | -52.4% (active) | -31.3% (active) | -29.3% (active)
10 | O=c1[nH]ccc2c(S(=O)(=O)N3CCCNCC3)cccc12 | 78.5% | 81.7% | 29.6% | 68.8% | 95.3% | 30% | 17.3% | 81.3% | 54% | 112% | 62.2% | 104% | 82.2% | 87.3% | 57.8% | 54.3% | 74.5% | 76.5% | 99.1% | 88.3%
11 | C#Cc1cccc(Nc2ncnc3cc4c(cc23)OCCOCCOCCO4)c1 | 80.5% | 71.3% | 1.86% (active) | 56.1% | 76.6% | 49.4% | 0.957% (active) | 42.7% | 51.7% | 86.8% | 47.8% | 36.2% | 84.8% | 67.4% | 40.7% | 51.6% | 39.6% | 80.5% | 38.9% | 49.2%
12 | Cc1ccc(NC(=O)c2ccc(CN3CC[C@H](N(C)C)C3)c(C(F)(F)F)c2)cc1Nc1nccc(-c2cncnc2)n1 | 13.2% | 12.9% | 26.2% | -0.939% (active) | 4.17% (active) | -84.7% (active) | -29.7% (active) | 1.73% (active) | -54.7% (active) | -55.5% (active) | 30.6% | -19.6% (active) | -79.2% (active) | -34.5% (active) | -20.2% (active) | 17.1% | -43.9% (active) | -89.6% (active) | -74.7% (active) | -61% (active)
13 | O=C(Cc1ccc(-c2ccc(OCCN3CCOCC3)cc2)cn1)NCc1ccccc1 | 29% | 48.8% | 33.1% | -3.09% (active) | 2.01% (active) | 27.6% | -5.77% (active) | 4.91% (active) | 24.2% | -65.3% (active) | 8.3% (active) | 7.04% (active) | 40.4% | 26.7% | 29.3% | 29.6% | 11.7% | -33.2% (active) | 8.49% (active) | 0.711% (active)
14 | CSc1nc2ncncc2[nH]1 | 101% | 92.5% | 102% | 82.5% | 110% | 153% | 101% | 103% | 93.9% | 120% | 112% | 93.9% | 111% | 99.3% | 45.4% | 105% | 81% | 89.6% | 114% | 90.7%
15 | CN1CCN(c2nc(C3=C(c4c[nH]c5ccccc45)C(=O)NC3=O)c3ccccc3n2)CC1 | 70.1% | 73.8% | 29.2% | 44.3% | 87.5% | 80.7% | 68% | 51.7% | 92.8% | -2.65% (active) | 90.5% | 66.5% | -12.8% (active) | 70.6% | 120% | 95.1% | 98.7% | 92.2% | -20% (active) | 12.2%
16 | CCN(CC)CCN1C(=O)c2cccc3c(-c4ccc5c(c4)ncn5C4CCCCC4)ccc(c23)C1=O | 20.2% | -29.9% (active) | 43.2% | 8.72% (active) | -30.9% (active) | -7.68% (active) | 21.3% | 18.8% | -46.1% (active) | -20.4% (active) | 28.4% | -14.2% (active) | -74.5% (active) | 11.8% | -11.4% (active) | 39.9% | -41.7% (active) | -76.2% (active) | -15% (active) | -62.8% (active)
